Molecules are shown by their SMILES. Hit rate of the full screen: of about 320,000 compounds, about 2,100 (0.66%) were called active. Roughly 53% stayed inconclusive and do not appear here. The call rests on the fitted dose curve; in most records, active means well fitted inhibition curve with a large enough effect in the signal ratio, with a control signal flat (not every such curve was filed as active); inconclusive means small, poorly fitted or top-dose-only effect, or effect the other way, or a change in a side signal; inactive means flat fitted curve, though single readings scatter; the % refers to the signal ratio. This excerpt belongs to a sample that is enriched for actives.
Potency means the concentration at half of the fitted maximal effect.

This test in a line: qHTS Assay for Lipid Storage Modulators in Drosophila S3 Cells.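 On cell number change: cells counted by Cell Tracker Red CMTPX staining in the red channel.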 On lipid storage change, negative = inhibition: on the % scale 0 is the no-effect control and ±100 the full control effect. As to conditions: BODIPY lipid droplet fluorescence, 18-24 h, cells fed with added oleic acid; cell number change: measured here: cell count max response; series mostly up to 46.1 µM; lipid storage change, negative = inhibition: at the top concentration. The essentials:
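Drosophila S3 cells loaded with oleic acid (400 uM, as added) and compounds at several concentrations; lipid droplets imaged by 488-nm laser-scanning cytometry, 500–530 nm intensity and object ratio to cell channel. Percent activity normalized to 20 uM Triacsin C.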
As to `COc1ccc(OC)c(CNC(=O)C2CCC(=O)N(CCCN3CCCC3=O)C2)c1` (stereo not given), the result was inactive and the cell number change is 15.9%.
Regarding `CC1=C(C)CC(C(=O)Nc2ccc3c(c2)OCO3)C(C(=O)O)C1` (stereo not given), the “lipid storage change, negative = inhibition” value is 14.7% (inactive) and the cell number change came out at -0.481%.
On the same counts, the results for `CN1CCN(C2CCN(Cc3ccc(O)c4ncccc34)CC2)CC1` are 9.86% (inactive) and 8.98%.
On to `Clc1ccc2c(N/N=C/c3cccnc3)ccnc2c1`, for which the outcome was inactive.
As to `Cc1cccc(Nc2nc(N)nc(CN3CCN(c4ccc(F)cc4)CC3)n2)c1`, the “lipid storage change, negative = inhibition” value was 13.2% (inactive) and the cell number change is -18.7%.
On the same counts, the results for `CC(C)(C)OC(=O)N[C@@H](CCCCNC(=O)OCc1ccccc1)c1nnc([C@H](CCCCNC(=O)OCc2ccccc2)NC(=O)OC(C)(C)C)o1` are -36.4% (inactive) and -3.75%.
On the same counts, the results for `CSc1ccccc1OCc1cc(C(=O)N(C)Cc2cc(C)[nH]n2)no1` are -12.2% (inactive) and -1.8%.
On to `COc1ccc(C(=O)CCN2CCCC(C)C2)cc1` (stereo not given), for which the Potency is 11.6 µM (active) and the cell number change came to -14.2%.
For `O=C(Nc1ccccc1)NC1CCN(Cc2c(F)cccc2Cl)CC1`, the “lipid storage change, negative = inhibition” value is 2.76% (inactive) and the cell number change came to 4.31%.
In the same order, the values of `COc1ccccc1N1CCN(CC(=O)Nc2ccnn2C2CCCC2)CC1` are 6.76% (inactive) and 1.72%.
For `NS(=O)(=O)c1ccc(N=Nc2c(O)c(C(=O)O)cc3ccccc23)cc1`, the “lipid storage change, negative = inhibition” value was -1.28% (inactive) and the cell number change amounted to -8.07%.
In the same order, the values of `Cc1ccc(-c2nnc(N3CCCCC3)c3ccccc23)cc1` are -16.3% (inactive) and -9.5%.
As to `O=C(NC1CCCCCC1)C1CCN(S(=O)(=O)c2ccc(F)cc2)CC1`, the compound was classed as inactive and the cell number change worked out at -1.11%.
`CCOC(=O)C1=C(Nc2ccccc2)CC(C)(O)C(C(=O)OCC)C1c1ccc(Cl)cc1` (stereo not given): the Potency was 1.16 µM (active) and the cell number change was 12.7%.
Turning to `C=CCc1ccccc1OCCn1nnc2ccccc21`, the “lipid storage change, negative = inhibition” value is -11.5% (inactive) and the cell number change was -12.8%.
On the same counts, the results for `COc1ccc(-c2noc(CSc3nc4ccccc4c(=O)n3-c3ccc(C)cc3)n2)cc1` are -0.476% (inactive) and 13.3%.
In the same order, the values of `O=C(NCc1nc2ccccc2[nH]1)c1c(F)c(F)c(F)c(F)c1F` are -16.5% (inactive) and -0.311%.
For the compound `OCCN(Cc1ccccc1)Cc1ccccc1F`, the “lipid storage change, negative = inhibition” value was -8.72% (inactive) and the cell number change was -24.2%.
Take `Cc1ccc(N2C(=O)C3C4C=CC(CC4)C3C2=O)c([N+](=O)[O-])c1` (stereo not given): the outcome was inactive.
Take `C=C1CCC[C@]2(C)C[C@H]3OC(=O)C(CN4CC(C)OC(C)C4)[C@H]3C[C@@H]12` (stereo not given in full): the “lipid storage change, negative = inhibition” value is 1.66% (inactive) and the cell number change stood at 8.39%.
Turning to `O=C(COC(=O)Cc1n[nH]c(=O)c2ccccc12)Nc1ccc(Cl)cc1F`, the “lipid storage change, negative = inhibition” value was 4.92% (inactive) and the cell number change came out at -2.17%.
In the same order, the values of `Cn1c(C(=O)Nc2ccccc2)cc2sccc21` are -9.82% (inactive) and -17.5%.
In the same order, the values of `COc1ccccc1N1CCN(CC(O)COc2ccc3c(c2)CCC3)CC1` (stereo not given) are -12.6% (inactive) and 1.49%.
With `CCOC(=O)C1=C(CN2CCN(C(=O)c3ccco3)CC2)NC(=O)NC1c1ccc(OC(C)C)cc1` (stereo not given), the Potency is 18.4 µM (active) and the cell number change was -20.3%.
`COc1cccc(NC(=O)C(Cc2ccccc2)n2cccc2)c1` (stereo not given): the “lipid storage change, negative = inhibition” value is 15% (inactive) and the cell number change is 23.9%.
In the case of `CC(C)CC(NC(=O)C1CCC(=O)N1C(=O)OCc1ccccc1)C(=O)NC(Cc1ccccc1)C(N)=O` (stereo not given), the call was inactive and the cell number change stood at 10.8%.
With `COC(=O)[C@@H](Cc1ccc(O)cc1)NC(=O)[C@H]1CCC(=O)N1C(=O)OCc1ccccc1`, the compound was classed as inactive and the cell number change came out at -3.5%.
For `O=[N+]([O-])c1ccc2nc(C(O)C(O)c3nc4ccc([N+](=O)[O-])cc4[nH]3)[nH]c2c1` (stereo not given), the outcome was inactive and the cell number change was 22.3%.
For `C=C(C)Cn1c(CCNC(=O)c2ccco2)nc2ccccc21`, the Potency was 0.517 µM (active) and the cell number change is 15.2%.
In the case of `Cc1ccc(CN2CCN(Cc3c[nH]c4ccccc34)CC2CCO)o1` (stereo not given), the “lipid storage change, negative = inhibition” value is -12.5% (inactive) and the cell number change was 12.4%.
As for `CC(=O)Nc1ccc(Nc2nnc(-c3ccc(O)cc3)c3ccccc23)cc1`, the “lipid storage change, negative = inhibition” value was 7.47% (inactive) and the cell number change was 9.07%.
For `COCCCn1c(=N)c(C(=O)NCC2CCCO2)cc2c(=O)n3cccc(C)c3nc21` (stereo not given), the “lipid storage change, negative = inhibition” value was 0.117% (inactive) and the cell number change worked out at -13.4%.
For `COC(=O)C1=C(C)N(C(C)C)C(=O)C1(NC(=O)C1CCCCC1)C(F)(F)F` (stereo not given), the Potency is 25.9 µM (active) and the cell number change is 24.5%.
On to `Cc1ccccc1C(=O)N1CCCC(N2CCN(Cc3ccc4c(c3)OCO4)CC2)C1` (stereo not given), for which the “lipid storage change, negative = inhibition” value is 5.73% (inactive) and the cell number change was 0.496%.
Take `COc1ccccc1/C=C/C(=O)OCC(=O)c1cc(C)n(C)c1C`: the Potency was 1.3 µM (active) and the cell number change is -22.1%.
As for `CN(Cc1c(F)cccc1Cl)S(=O)(=O)c1cccs1`, the Potency was 5.8 µM (active) and the cell number change is -15.8%.
For the compound `Cc1nc(N2CCN(c3ccccc3O)CC2)c2c(-c3ccccc3)csc2n1`, the Potency is 4.11 µM (active) and the cell number change was -4.5%.
Regarding `CCCNC(=O)COC(=O)c1ccc(N2CCCC2)c([N+](=O)[O-])c1`, the “lipid storage change, negative = inhibition” value is -3.38% (inactive) and the cell number change was 10%.
On the same counts, the results for `O=C(NCC1CC1)c1onc(CSc2ccc(F)cc2)c1C(=O)NCC1CC1` are -7.02% (inactive) and 10.6%.
Take `N#Cc1sc2nc(-c3cccs3)cc(-c3ccc(F)cc3)c2c1N`: the compound was called inactive and the cell number change was found to be -15.9%.
As to `CCCCC1CCC(c2nc(-c3cccnc3)no2)CC1` (stereo not given), the “lipid storage change, negative = inhibition” value was 16.5% (inactive) and the cell number change is -3.76%.
On the same counts, the results for `Cc1ccc(NC2CCCN(C(=O)CN3C(=O)c4ccccc4C3=O)C2)cc1C` (stereo not given) are 18.6% (inactive) and 5.05%.
On the same counts, the results for `CCOC(=O)N1CCN(C(=O)c2ccc3nc(N4CCCCC4)sc3c2)CC1` are -10.6% (inactive) and -1.93%.
In the same order, the values of `Cc1cc(C=O)c(C)n1-c1cccc(C(=O)O)c1` are 22.3% (inactive) and 7.64%.
Take `CCOC(=O)N1CCN(C2=C(NS(=O)(=O)c3ccc(C)cc3)C(=O)c3ccccc3C2=O)CC1`: the call was inactive and the cell number change was -13.9%.
`CN(Cc1ccccc1)C(=O)COc1ccccc1Cl`: the compound was classed as inactive and the cell number change was 10.4%.

The values are drawn from PubChem BioAssay AID2685 (National Center for Advancing Translational Sciences (NCATS), 2010).
